Source: PubChem BioAssay (NCI)
About 83,000 compounds went through this panel and 20% of them were active in at least one assay; those are over-represented in the sample as a whole.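 96-well plates, one dose, 48 hours. Percent growth reported; active if below 10.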 Active and inactive are the calls of the source.

Experiments:
Experiment in all cases: NCI-60 one-dose screen, 48 h (100 = growth as untreated, 0 = no growth, -100 = all killed)
DU-145 prostate = conditions: 10 µM
K-562 leukemia = conditions: 10 µM
MALME-3M melanoma = conditions: 10 µM
MDA-MB-231 breast = conditions: 10 µM
RXF 393 renal = conditions: 10 µM
SF-268 CNS = conditions: 10 µM
SF-295 CNS = conditions: 10 µM
SF-539 CNS = conditions: 10 µM
UACC-257 melanoma = conditions: 10 µM
M14 melanoma = conditions: 10 µM
HCT-15 colon = conditions: 10 µM
HT29 colon = conditions: 10 µM
SNB-75 CNS = conditions: 10 µM
U251 CNS = conditions: 10 µM
PC-3 prostate = conditions: 10 µM
SK-MEL-5 melanoma = conditions: 10 µM
UACC-62 melanoma = tested on: UACC-62 melanoma
LOX IMVI melanoma = conditions: 10 µM
SK-MEL-28 melanoma = conditions: 10 µM
SNB-19 CNS = conditions: 10 µM

Measured: growth

CC(=O)Nc1c(C)cc(C)cc1C
inactive: DU-145 prostate 101% | K-562 leukemia 96.3% | MALME-3M melanoma 102% | MDA-MB-231 breast 114% | RXF 393 renal 113% | SF-268 CNS 95.4% | SF-295 CNS 94.3% | SF-539 CNS 103% | UACC-257 melanoma 104% | M14 melanoma 101% | HCT-15 colon 102% | HT29 colon 119% | SNB-75 CNS 89.2% | U251 CNS 99.3% | PC-3 prostate 103% | SK-MEL-5 melanoma 100% | UACC-62 melanoma; 10 µM unless noted 107% | LOX IMVI melanoma 96.9% | SK-MEL-28 melanoma 112%

CC1(C)OC(=O)C(c2ccsc2)C(=O)O1
inactive: DU-145 prostate 107% | K-562 leukemia 107% | MALME-3M melanoma 112% | MDA-MB-231 breast 111% | RXF 393 renal 107% | SF-268 CNS 99.6% | SF-295 CNS 108% | SF-539 CNS 98.9% | UACC-257 melanoma 104% | M14 melanoma 106% | HCT-15 colon 109% | HT29 colon 100% | SNB-75 CNS 92.5% | SNB-19 CNS 108% | PC-3 prostate 85% | UACC-62 melanoma; 10 µM unless noted 105% | LOX IMVI melanoma 88.8% | SK-MEL-28 melanoma 115%

O=C(c1ccccc1)C1CCC1
inactive: DU-145 prostate 117% | K-562 leukemia 99.3% | MALME-3M melanoma 117% | MDA-MB-231 breast 98.3% | RXF 393 renal 109% | SF-268 CNS 100% | SF-295 CNS 104% | SF-539 CNS 103% | UACC-257 melanoma 102% | M14 melanoma 108% | HCT-15 colon 99.7% | HT29 colon 85.4% | SNB-19 CNS 103% | U251 CNS 76.1% | PC-3 prostate 90.4% | SK-MEL-5 melanoma 107% | UACC-62 melanoma; 10 µM unless noted 94%

O=C(O)CCC(=O)OC(C1CO1)C(OC(=O)CCC(=O)O)C1CO1 (stereo unspecified)
inactive: DU-145 prostate 105% | K-562 leukemia 103% | MALME-3M melanoma 86.9% | MDA-MB-231 breast 130% | RXF 393 renal 99.9% | SF-268 CNS 105% | SF-295 CNS 92.3% | SF-539 CNS 95.2% | UACC-257 melanoma 85% | M14 melanoma 98.9% | HCT-15 colon 97.9% | HT29 colon 100% | SNB-75 CNS 94.7% | SNB-19 CNS 111% | SK-MEL-5 melanoma 98.8% | UACC-62 melanoma; 10 µM unless noted 111% | LOX IMVI melanoma 97.1% | SK-MEL-28 melanoma 110%

Cc1cc(N)ccc1-c1ccc(N)cc1C
inactive: DU-145 prostate 110% | K-562 leukemia 106% | MALME-3M melanoma 120% | MDA-MB-231 breast 106% | RXF 393 renal 108% | SF-268 CNS 103% | SF-295 CNS 99.2% | SF-539 CNS 93.8% | UACC-257 melanoma 80.7% | M14 melanoma 94.7% | HCT-15 colon 97.6% | HT29 colon 102% | SNB-19 CNS 107% | U251 CNS 110% | PC-3 prostate 73.8% | SK-MEL-5 melanoma 99.7% | UACC-62 melanoma; 10 µM unless noted 104% | LOX IMVI melanoma 88.2% | SK-MEL-28 melanoma 104%

C/C(=C\c1cc(Cl)ccc1OCC(=O)O)[N+](=O)[O-]
inactive: DU-145 prostate 108% | K-562 leukemia 105% | MALME-3M melanoma 127% | MDA-MB-231 breast 123% | RXF 393 renal 134% | SF-268 CNS 103% | SF-295 CNS 108% | SF-539 CNS 109% | UACC-257 melanoma 102% | M14 melanoma 103% | HCT-15 colon 101% | SNB-75 CNS 112% | SNB-19 CNS 117% | U251 CNS 102% | PC-3 prostate 96.2% | SK-MEL-5 melanoma 111% | UACC-62 melanoma; 10 µM unless noted 109% | LOX IMVI melanoma 88.6% | SK-MEL-28 melanoma 118%

c1ncc2[nH]cnc2n1
inactive: DU-145 prostate 96.6% | K-562 leukemia 102% | MALME-3M melanoma 126% | MDA-MB-231 breast 111% | RXF 393 renal 112% | SF-268 CNS 104% | SF-295 CNS 116% | SF-539 CNS 98.3% | UACC-257 melanoma 87.1% | M14 melanoma 97.9% | HCT-15 colon 87.2% | HT29 colon 92.3% | SNB-19 CNS 102% | U251 CNS 103% | PC-3 prostate 86.3% | SK-MEL-5 melanoma 97.1% | UACC-62 melanoma; 10 µM unless noted 91.9% | LOX IMVI melanoma 103% | SK-MEL-28 melanoma 100%

Cc1cc(=O)cc(C)n1-c1ccccc1
inactive: DU-145 prostate 121% | K-562 leukemia 105% | MALME-3M melanoma 99.3% | MDA-MB-231 breast 106% | RXF 393 renal 104% | SF-268 CNS 109% | SF-295 CNS 96.3% | SF-539 CNS 102% | UACC-257 melanoma 106% | M14 melanoma 101% | HCT-15 colon 104% | HT29 colon 101% | SNB-19 CNS 99.8% | U251 CNS 101% | PC-3 prostate 93.6% | SK-MEL-5 melanoma 106% | UACC-62 melanoma; 10 µM unless noted 99% | SK-MEL-28 melanoma 104%

COc1ccc(NC(=O)CCl)cc1
inactive: DU-145 prostate 94.6% | K-562 leukemia 93.4% | MALME-3M melanoma 88.6% | MDA-MB-231 breast 81.6% | RXF 393 renal 69.7% | SF-268 CNS 73.3% | SF-295 CNS 101% | SF-539 CNS 83.5% | UACC-257 melanoma 60.4% | M14 melanoma 75.1% | HCT-15 colon 72.3% | HT29 colon 67.3% | SNB-19 CNS 104% | PC-3 prostate 74.6% | SK-MEL-5 melanoma 65.3% | UACC-62 melanoma; 10 µM unless noted 83.1% | SK-MEL-28 melanoma 97.2%
active: U251 CNS 6.32%

O=c1cc(-c2ccccc2)[nH]c2c1CCCC2
active: RXF 393 renal -21.7% | SF-539 CNS 3.77% | M14 melanoma 8.23% | SNB-75 CNS -7.33% | SK-MEL-5 melanoma 7.3%
inactive: DU-145 prostate 21.2% | K-562 leukemia 23.2% | MALME-3M melanoma 31.6% | MDA-MB-231 breast 33.8% | SF-268 CNS 57.3% | SF-295 CNS 18.1% | UACC-257 melanoma 46.9% | HCT-15 colon 25% | SNB-19 CNS 39.4% | U251 CNS 27.9% | PC-3 prostate 28.5% | UACC-62 melanoma; 10 µM unless noted 35.2% | LOX IMVI melanoma 37.4% | SK-MEL-28 melanoma 52.1%

C=C1CC/C=C(\C)C(=O)C[C@@H]2[C@@H]1CC2(C)C
active: UACC-62 melanoma; 100 µM -99.1%
inactive: DU-145 prostate 102% | K-562 leukemia 102% | MALME-3M melanoma 103% | MDA-MB-231 breast 125% | RXF 393 renal 55.1% | SF-268 CNS 99.5% | SF-295 CNS 108% | SF-539 CNS 107% | UACC-257 melanoma 111% | M14 melanoma 98.3% | HCT-15 colon 99% | HT29 colon 112% | SNB-19 CNS 95.7% | U251 CNS 100% | SK-MEL-5 melanoma 106% | UACC-62 melanoma; 10 µM 101% | LOX IMVI melanoma 89.7% | SK-MEL-28 melanoma 104%

Oc1ccc(N=Nc2ccc(Br)cc2)c(O)c1
active: DU-145 prostate -11.8% | K-562 leukemia 6.18% | RXF 393 renal -58.3% | SF-539 CNS -18.6% | M14 melanoma -19.2%
inactive: MALME-3M melanoma 36.2% | MDA-MB-231 breast 41.9% | SF-268 CNS 30.8% | SF-295 CNS 15.4% | UACC-257 melanoma 20.6% | HCT-15 colon 21.2% | HT29 colon 93.5% | SNB-19 CNS 38.5% | U251 CNS 16.8% | PC-3 prostate 17% | SK-MEL-5 melanoma 11.1% | UACC-62 melanoma; 10 µM unless noted 39.4% | LOX IMVI melanoma 51.9% | SK-MEL-28 melanoma 51.2%

CCN1C(=O)/C(=C/C=C/N(C)c2ccccc2)SC1=S
inactive: DU-145 prostate 88.8% | K-562 leukemia 79.1% | MALME-3M melanoma 86.4% | MDA-MB-231 breast 94.2% | RXF 393 renal 90.3% | SF-268 CNS 65.7% | SF-295 CNS 54.8% | SF-539 CNS 92.3% | UACC-257 melanoma 97.7% | M14 melanoma 101% | HCT-15 colon 81.5% | HT29 colon 90.4% | SNB-19 CNS 94.1% | U251 CNS 85.5% | PC-3 prostate 85.1% | SK-MEL-5 melanoma 87.5% | UACC-62 melanoma; 10 µM unless noted 91.3% | SK-MEL-28 melanoma 94.6%

CCN(CC)C(=O)/C=C(/C)c1ccccc1
inactive: DU-145 prostate 117% | K-562 leukemia 107% | MALME-3M melanoma 111% | MDA-MB-231 breast 108% | RXF 393 renal 96.7% | SF-268 CNS 104% | SF-295 CNS 100% | SF-539 CNS 107% | UACC-257 melanoma 110% | M14 melanoma 104% | HCT-15 colon 104% | SNB-75 CNS 93.2% | SNB-19 CNS 105% | U251 CNS 105% | PC-3 prostate 93.4% | SK-MEL-5 melanoma 90.1% | UACC-62 melanoma; 10 µM unless noted 103% | LOX IMVI melanoma 98.7% | SK-MEL-28 melanoma 106%

CCOc1ccc(/C=N/N=C(N)N)cc1OCC
inactive: DU-145 prostate 117% | K-562 leukemia 98.7% | MALME-3M melanoma 113% | MDA-MB-231 breast 108% | RXF 393 renal 111% | SF-268 CNS 96.2% | SF-295 CNS 95.9% | SF-539 CNS 99.8% | UACC-257 melanoma 89.7% | M14 melanoma 99.3% | HCT-15 colon 97.6% | HT29 colon 89.5% | SNB-19 CNS 97.6% | U251 CNS 103% | PC-3 prostate 94.1% | SK-MEL-5 melanoma 98.5% | UACC-62 melanoma; 10 µM unless noted 93.1% | LOX IMVI melanoma 101% | SK-MEL-28 melanoma 92.4%

CC1Cc2ccccc2O1 (stereo unspecified)
inactive: DU-145 prostate 124% | K-562 leukemia 117% | MALME-3M melanoma 126% | MDA-MB-231 breast 115% | RXF 393 renal 118% | SF-268 CNS 113% | SF-295 CNS 104% | SF-539 CNS 100% | UACC-257 melanoma 112% | M14 melanoma 107% | HCT-15 colon 99.1% | SNB-75 CNS 105% | SNB-19 CNS 117% | U251 CNS 111% | PC-3 prostate 106% | SK-MEL-5 melanoma 108% | UACC-62 melanoma; 10 µM unless noted 122% | LOX IMVI melanoma 97.4% | SK-MEL-28 melanoma 114%

COc1cc2cc(OC(C)=O)c3cc4c(cc3c2c(OC)c1OC)OCO4
inactive: DU-145 prostate 98.8% | K-562 leukemia 107% | MALME-3M melanoma 98.4% | MDA-MB-231 breast 108% | RXF 393 renal 94.6% | SF-268 CNS 97.9% | SF-295 CNS 93% | SF-539 CNS 103% | UACC-257 melanoma 105% | M14 melanoma 96.5% | HCT-15 colon 99.7% | HT29 colon 101% | SNB-19 CNS 105% | U251 CNS 103% | PC-3 prostate 94.7% | SK-MEL-5 melanoma 99.5% | UACC-62 melanoma; 10 µM unless noted 103% | LOX IMVI melanoma 94.9% | SK-MEL-28 melanoma 105%
